# PubChem BioAssay (Tox21)
# A number with no mark means an inactive call. Records with an inconclusive call do not appear. A call without a number means that no potency is given here. The source made the active and inactive calls. Unless noted, calls come from the whole dose curve.
# Experiments:
# [1] = Nuclear factor erythroid 2-related factor 2/antioxidant responsive element (Nrf2/ARE) small molecule agonists: qHTS cell viability counter screen in human keratinocytes (AID 1919968; active = well fitted curve in the direction sought with a large enough effect in the repeat runs; an effect the other way counts as inactive or inconclusive; note: nearly all actives have a fitted effect of over 55% in size; note: potency is the fitted concentration of half-maximal effect)
# Procedure, shortened: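 HaCaT ARE reporter line, 1,500 cells/well; 5 h settle, 37 C/5% CO2; cpd in DMSO pinned; 23 h exposure; CellTiter-Fluor, 1 h; fluorescence.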
# [2] = Nuclear factor erythroid 2-related factor 2/antioxidant responsive element (Nrf2/ARE) small molecule agonists: luciferase reporter gene qHTS assay in human keratinocytes (AID 1919969); note: nearly all actives have a fitted effect of over 35% in size; note: potency is the fitted concentration of half-maximal effect
# [3] = biological target: Gonadotropin-releasing hormone receptor (Homo sapiens) (UniProt P30968); assay: Human gonadotropin-releasing hormone receptor (GnRHR) small molecule agonists, calcium flux assay in GnRHR-HEK293 cells (AID 1920063); note: nearly all actives have a fitted effect of over 35% in size
# Sequence of Gonadotropin-releasing hormone receptor (Homo sapiens) (P30968 whole entry, looked up): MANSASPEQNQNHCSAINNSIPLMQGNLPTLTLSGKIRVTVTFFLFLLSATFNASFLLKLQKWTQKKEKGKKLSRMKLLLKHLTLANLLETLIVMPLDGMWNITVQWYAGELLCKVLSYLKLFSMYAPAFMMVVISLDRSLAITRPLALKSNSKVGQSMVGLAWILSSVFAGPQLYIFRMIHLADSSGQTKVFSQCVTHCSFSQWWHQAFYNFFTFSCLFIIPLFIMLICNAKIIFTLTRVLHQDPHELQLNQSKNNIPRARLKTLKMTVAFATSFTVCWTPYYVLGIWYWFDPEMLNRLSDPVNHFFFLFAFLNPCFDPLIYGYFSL
# Procedure, shortened: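 GnRHR-HEK293, 1500 cells/well, 18 h 37 C/5% CO2; Ca dye 1 h 37 C; cpd pinned (DMSO), agonist mode; kinetic FL 480/540, 3 min, 1 s reads; 15 conc, n=3.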
# [4] = biological target: KiSS-1 receptor (Homo sapiens) (UniProt Q969F8); assay: Human kisspeptin (KISS1R) small molecule agonists, calcium flux assay in KISS1R-HEK293 cells (AID 1920064; active = well fitted curve in the direction sought with a large enough effect in the repeat runs; an effect the other way counts as inactive or inconclusive)
# Sequence of KiSS-1 receptor (Homo sapiens) (Q969F8 whole entry, looked up): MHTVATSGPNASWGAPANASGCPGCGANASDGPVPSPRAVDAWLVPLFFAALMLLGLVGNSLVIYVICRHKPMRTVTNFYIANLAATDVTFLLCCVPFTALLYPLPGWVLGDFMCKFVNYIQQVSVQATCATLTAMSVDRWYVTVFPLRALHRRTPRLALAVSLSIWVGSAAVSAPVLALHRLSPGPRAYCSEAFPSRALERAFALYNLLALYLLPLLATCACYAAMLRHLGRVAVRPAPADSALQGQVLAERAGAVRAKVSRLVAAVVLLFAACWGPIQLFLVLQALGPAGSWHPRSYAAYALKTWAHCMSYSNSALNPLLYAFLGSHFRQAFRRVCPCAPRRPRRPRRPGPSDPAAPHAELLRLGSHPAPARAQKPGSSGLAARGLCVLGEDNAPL
# Procedure, shortened: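 Stable human KISS1R HEK293 line; 18 h plating, 37 C/5% CO2; calcium dye 1 h 37 C; compound pin transfer; kinetic fluorescence Ex/Em 480/540, 3 min.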
# [5] = G protein-coupled receptor (GPCR) small molecule agonists, calcium flux assay: HEK293 wild type cell line counter screen (AID 1920065)
# Procedure, shortened: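 Kinetic fluorescence at Ex/Em 480/540, recorded every second over 3 min, served as the read-out after compound addition. Each compound was tested at 15 concentrations in triplicate on cells pre-loaded with calcium dye for 1 h.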
# [6] = p53 small molecule agonists, cell-based qHTS assay with human liver microsomes (AID 1963577);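 note: p53 response element beta-lactamase reporter cells with liver microsomes plus NADPH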
# Procedure, shortened: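 HLM-supplemented p53RE-bla reporter assay: 16 h compound exposure at 37 C, microsomes and NADPH each 0.5 mg/mL final, read by fluorescence intensity.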
# [7] = p53 small molecule agonists, cell-based qHTS assay with rat liver microsomes (AID 1963578)
# Procedure, shortened: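 Quantitative HTS of the Tox21 10K library: p53RE-bla cells, rat liver microsomes plus NADPH at 0.5 mg/mL final each, 16 h at 37 C, beta-lactamase fluorescence detection.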
# [8] = p53 small molecule agonists, cell-based qHTS assay with human liver microsomes: qHTS cell viability counter screen (AID 1963579); note: nearly all actives have a fitted effect of over 45% in size; note: potency is the fitted concentration of half-maximal effect
# Procedure, shortened: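 Viability of p53RE-bla cells is measured as CellTiter-Glo luminescence following a 16 h, 37 C incubation with compound, liver microsomes from human donors and NADPH.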
# [9] = p53 small molecule agonists, cell-based qHTS assay with rat liver microsomes: qHTS cell viability counter screen (AID 1963580); note: nearly all actives have a fitted effect of over 45% in size
# Procedure, shortened: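 Viability is assessed in parallel with the p53 reporter read: HCT-116 p53RE-bla cells receive compounds plus rat microsomes and NADPH (0.5 mg/mL final apiece), incubate 16 h at 37 C, and then CellTiter-Glo luminescence is recorded.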
# [10] = biological target: Muscarinic acetylcholine receptor M1 (Homo sapiens) (UniProt P11229); assay: Cholinergic receptor muscarinic 1 (CHRM1) small molecule antagonists, cell-based qHTS assay (AID 1963588); note: nearly all actives have a fitted effect of over 40% in size
# Sequence of Muscarinic acetylcholine receptor M1 (Homo sapiens) (P11229 whole entry, looked up): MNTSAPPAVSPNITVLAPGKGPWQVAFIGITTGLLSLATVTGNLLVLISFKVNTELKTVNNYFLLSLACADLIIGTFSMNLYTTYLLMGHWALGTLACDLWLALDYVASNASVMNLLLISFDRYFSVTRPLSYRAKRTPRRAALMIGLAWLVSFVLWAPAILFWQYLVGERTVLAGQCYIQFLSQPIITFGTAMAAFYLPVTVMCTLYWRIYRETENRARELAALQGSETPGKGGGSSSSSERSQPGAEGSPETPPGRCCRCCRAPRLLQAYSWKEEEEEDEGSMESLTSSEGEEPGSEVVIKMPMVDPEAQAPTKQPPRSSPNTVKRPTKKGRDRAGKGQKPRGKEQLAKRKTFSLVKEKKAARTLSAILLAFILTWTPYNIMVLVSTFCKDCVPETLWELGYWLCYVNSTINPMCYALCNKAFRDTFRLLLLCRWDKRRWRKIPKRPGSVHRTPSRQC
# Procedure, shortened: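 CHRM1-CHO calcium-flux assay, antagonist mode. Cells were seeded 18 h, dye-loaded 1 h at 37 C and given compound for 5 min at RT, then acetylcholine was added at 50nM. FDSS fluorescence was read 3 min; 15 concentrations, three runs.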
# [11] = biological target: Muscarinic acetylcholine receptor M1 (Homo sapiens) (UniProt P11229); assay: Cholinergic receptor muscarinic 1 (CHRM1) small molecule agonists, cell-based qHTS assay (AID 1963589); note: nearly all actives have a fitted effect of over 35% in size
# Procedure, shortened: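 Human M1 in stable CHO line; 18 h plating, 1 h dye load 37 C; cpd added (agonist mode); Ca2+ fluorescence kinetic read, 1 s intervals; 15 conc, 3 runs.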
# [12] = biological target: Beta-2 adrenergic receptor (Homo sapiens) (UniProt P07550); assay: Adrenergic beta2 receptor (ADRB2) small molecule agonists, cell-based qHTS assay (AID 1963593);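 note: CHO cells stably overexpressing human ADRB2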
# Sequence of Beta-2 adrenergic receptor (Homo sapiens) (P07550 whole entry, looked up): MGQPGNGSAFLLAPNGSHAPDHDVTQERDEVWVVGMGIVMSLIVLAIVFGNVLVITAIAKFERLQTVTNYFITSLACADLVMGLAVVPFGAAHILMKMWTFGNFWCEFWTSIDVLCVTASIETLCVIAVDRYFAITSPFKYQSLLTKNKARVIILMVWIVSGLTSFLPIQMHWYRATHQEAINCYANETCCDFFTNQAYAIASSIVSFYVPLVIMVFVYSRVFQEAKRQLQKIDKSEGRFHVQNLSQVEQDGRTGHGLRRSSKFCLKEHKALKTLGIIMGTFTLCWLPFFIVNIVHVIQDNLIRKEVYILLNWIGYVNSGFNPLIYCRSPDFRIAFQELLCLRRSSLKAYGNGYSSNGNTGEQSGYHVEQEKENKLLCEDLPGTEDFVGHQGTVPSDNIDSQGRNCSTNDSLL
# Procedure, shortened: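 CHO cells stably over-expressing ADRB2 were plated overnight at 37C, then dosed with compounds plus a stimulation mix containing 100uM IBMX and 25uM Ro-20-1724 for 0.5hr at room temperature. cAMP was measured by HTRF competition, 1hr.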
# [13] = biological target: D(2) dopamine receptor (Homo sapiens) (UniProt P14416); assay: Dopamine D2 receptor (DRD2) small molecule antagonists, cell-based qHTS assay (AID 1963595; active = well fitted inhibition curve with a large enough effect in the signal ratio in the repeat runs, with a control signal flat; the % refers to the signal ratio; note: potency is the fitted concentration of half-maximal effect)
# Sequence of D(2) dopamine receptor (Homo sapiens) (P14416 whole entry, looked up): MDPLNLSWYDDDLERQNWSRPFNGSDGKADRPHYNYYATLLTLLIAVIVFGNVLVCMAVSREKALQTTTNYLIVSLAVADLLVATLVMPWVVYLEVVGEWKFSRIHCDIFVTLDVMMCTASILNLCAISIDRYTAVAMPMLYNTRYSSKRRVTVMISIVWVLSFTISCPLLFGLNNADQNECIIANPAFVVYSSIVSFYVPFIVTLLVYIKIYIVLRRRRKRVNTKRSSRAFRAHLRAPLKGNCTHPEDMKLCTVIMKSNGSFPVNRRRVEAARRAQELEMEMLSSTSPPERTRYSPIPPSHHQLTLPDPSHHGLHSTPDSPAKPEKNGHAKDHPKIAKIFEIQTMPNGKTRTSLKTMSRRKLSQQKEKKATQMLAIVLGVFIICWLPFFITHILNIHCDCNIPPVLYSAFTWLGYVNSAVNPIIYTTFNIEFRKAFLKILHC
# Procedure, shortened: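 DRD2-HEK293; 0.1 mM Ro20-1724; cpd 10 min RT; NKH477 200 nM + quinpirole 12 nM, 30 min RT; HTRF cAMP (cAMP-d2/anti-cAMP cryptate), 665/620 nm ratio after 1 h.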
# [14] = p53 small molecule agonists, cell-based qHTS assay (AID 1963582; active = well fitted activation curve with a large enough effect in the signal ratio in the repeat runs, not every such curve was filed as active; the % refers to the signal ratio)
# Procedure, shortened: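 Reporter line: p53RE-bla. Pre-incubation 5 h, 37 C, 5% CO2; compound (DMSO, pin tool) 16 h, 37 C; B/G FRET substrate 2 h RT; fluorescence intensity read.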
# [15] = biological target: 5-hydroxytryptamine receptor 2A (Homo sapiens) (UniProt P28223); assay: 5-hydroxytryptamine receptor 2A (HTR2A) small molecule antagonists, cell-based qHTS assay (AID 1963586); note: nearly all actives have a fitted effect of over 45% in size
# Sequence of 5-hydroxytryptamine receptor 2A (Homo sapiens) (P28223 whole entry, looked up): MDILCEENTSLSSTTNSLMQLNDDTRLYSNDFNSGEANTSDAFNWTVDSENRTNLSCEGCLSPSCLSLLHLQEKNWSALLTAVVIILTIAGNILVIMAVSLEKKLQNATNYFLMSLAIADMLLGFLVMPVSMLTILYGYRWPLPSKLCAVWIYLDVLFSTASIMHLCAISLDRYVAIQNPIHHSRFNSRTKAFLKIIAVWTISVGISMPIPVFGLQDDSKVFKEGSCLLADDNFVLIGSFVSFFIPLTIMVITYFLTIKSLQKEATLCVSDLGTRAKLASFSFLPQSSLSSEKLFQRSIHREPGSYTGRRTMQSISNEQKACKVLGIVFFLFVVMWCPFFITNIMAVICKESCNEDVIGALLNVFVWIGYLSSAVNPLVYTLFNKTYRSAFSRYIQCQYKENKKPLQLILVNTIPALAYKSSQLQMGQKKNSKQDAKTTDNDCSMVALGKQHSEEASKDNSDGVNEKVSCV
# Procedure, shortened: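 Antagonist-mode intracellular calcium assay: DOI (4 nM) added after 5 min compound pre-incubation at room temperature to dye-loaded HTR2A-CHO cells. Fluorescence followed for 3 min, sampled every second.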
# [16] = biological target: 5-hydroxytryptamine receptor 2A (Homo sapiens) (UniProt P28223); assay: 5-hydroxytryptamine receptor 2A (HTR2A) small molecule agonists, cell-based qHTS assay (AID 1963587); note: nearly all actives have a fitted effect of over 30% in size
# Procedure, shortened: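 CHO cells stably expressing human HTR2A, plated 18 h, loaded with calcium dye 1 h at 37 C. Agonist mode: compounds added and intracellular calcium fluorescence recorded kinetically for 2 min at 1 sec intervals.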
# [17] = cAMP Responsive Elements (CRE) small molecule agonists, cell-based qHTS assay (AID 1963590)
# Procedure, shortened: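 HEK 293T CRE-bla, 2,000 cells/well, 18 h preincubation 37 C/5% CO2; cpds (DMSO) pinned, 3 h; LiveBLAzer B/G FRET substrate, 2 h RT.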
# [18] = cAMP Responsive Elements (CRE) small molecule antagonists, cell-based qHTS assay (AID 1963591; active = well fitted inhibition curve with a large enough effect in the signal ratio in the repeat runs, not every such curve was filed as active; the % refers to the signal ratio)
# Procedure, shortened: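 Beta-lactamase reporter read by FRET substrate (LiveBLAzer B/G) after 2 h at room temperature. CRE-bla HEK293T cells had received compound plus 0.25 uM (final) NKH477 for 3 h at 37 °C.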
# [19] = biological target: Beta-2 adrenergic receptor (Homo sapiens) (UniProt P07550); assay: Adrenergic beta2 receptor (ADRB2) small molecule antagonists, cell-based qHTS assay (AID 1963592); note: series mostly up to about 92 µM; nearly all actives have a fitted effect of over 50% in size
# Procedure, shortened: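 Cells (CHO, stable ADRB2 overexpression) incubated 18-20hr at 37C; compounds added from DMSO; agonist mix (1nM isoproterenol, 100uM IBMX, 25uM Ro-20-1724) added; 0.5hr RT; d2-cAMP and anti-cAMP-cryptate added; 1hr RT; 665/615 nm read.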
# [20] = biological target: D(2) dopamine receptor (Homo sapiens) (UniProt P14416); assay: Dopamine D2 receptor (DRD2) small molecule agonists, cell-based qHTS assay (AID 1963594); note: nearly all actives have a fitted effect of over 35% in size
# Procedure, shortened: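 HEK293 cells stably expressing human DRD2, pre-treated with PDE inhibitor Ro20-1724 (0.1 mM final) and compound 10 min at room temperature, then stimulated with NKH477 (200nM […]) for 30 min. cAMP read by HTRF (665/620 nm).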
smiles,measurement,setting,value
O=C1CC2(CCCC2)CC(=O)N1CCNCC1COc2ccccc2O1 (configuration not stated),Potency,[1],inactive
same,Potency,[2],inactive
same,Potency,[3],inactive
same,outcome,[4],inactive
same,outcome,[5],inactive
same,Potency,[6],inactive
same,Potency,[7],inactive
same,Potency,[8],inactive
same,Potency,[9],inactive
same,Potency,[10],inactive
same,Potency,[11],inactive
same,Potency,[12],inactive
same,Potency,[13],0.75 µM (active)
C=C(C)CCCC,Potency,[1],inactive
same,Potency,[2],inactive
same,Potency,[3],inactive
same,outcome,[4],inactive
same,outcome,[5],inactive
same,Potency,[6],inactive
same,Potency,[7],inactive
same,Potency,[8],inactive
same,Potency,[14],inactive
same,Potency,[15],inactive
same,Potency,[16],inactive
same,Potency,[10],inactive
same,Potency,[11],inactive
same,Potency,[17],inactive
same,Potency,[18],inactive
same,Potency,[19],inactive
same,Potency,[12],inactive
same,Potency,[20],inactive
same,Potency,[13],inactive
CC1=C(/C=C/C(C)=C\C=C\C(C)=C\C(=O)O)C(C)(C)CCC1,Potency,[1],inactive
same,Potency,[2],54.5 µM (active)
same,Potency,[3],inactive
same,outcome,[4],inactive
same,outcome,[5],inactive
same,Potency,[6],inactive
same,Potency,[7],inactive
same,Potency,[8],inactive
same,Potency,[9],inactive
same,Potency,[19],inactive
same,Potency,[20],inactive
same,Potency,[13],inactive
CCOC(C)=O,Potency,[1],inactive
same,Potency,[2],inactive
same,Potency,[3],inactive
same,outcome,[4],inactive
same,outcome,[5],inactive
same,Potency,[6],inactive
same,Potency,[7],inactive
same,Potency,[8],inactive
same,Potency,[14],inactive
same,Potency,[15],inactive
same,Potency,[16],inactive
same,Potency,[10],inactive
same,Potency,[11],inactive
same,Potency,[17],inactive
same,Potency,[18],inactive
same,Potency,[19],inactive
same,Potency,[20],inactive
same,Potency,[13],inactive
COCCC(=O)OC,Potency,[1],inactive
same,Potency,[2],68.6 µM (active)
same,Potency,[3],inactive
same,outcome,[4],inactive
same,outcome,[5],inactive
same,Potency,[6],inactive
same,Potency,[7],inactive
same,Potency,[8],inactive
same,Potency,[14],inactive
same,Potency,[15],inactive
same,Potency,[16],inactive
same,Potency,[10],inactive
same,Potency,[11],inactive
same,Potency,[17],inactive
same,Potency,[18],inactive
same,Potency,[19],inactive
same,Potency,[20],inactive
same,Potency,[13],inactive
CNc1ccc(O)cc1,Potency,[1],54.4 µM (active)
same,Potency,[2],24.3 µM (active)
same,Potency,[3],inactive
same,outcome,[4],inactive
same,outcome,[5],inactive
same,Potency,[6],inactive
same,Potency,[7],inactive
same,Potency,[8],25.7 µM (active)
same,Potency,[9],inactive
same,Potency,[16],inactive
same,Potency,[11],inactive
O=S(O)(O)=S,"activity change, negative = cytotoxicity",[1],-0.897% [at 8.39 µM]
same,"activity, positive = activation",[2],-3.55% [at 8.39 µM]
same,activity change,[3],"4.24% [at 5.22 µM, stronger effect = higher value]"
same,activation,[4],-0.115% [at 6.97 µM]
same,activation,[5],0.868% [at 5.23 µM]
same,activation,[6],0.289% [at 5.99 µM]
same,activation,[7],-2.47% [at 5.99 µM]
same,"activity change, negative = cytotoxicity",[8],-5.1% [at 5.99 µM]
same,activation,[14],-3.63% [at 5.99 µM]
same,"activity, negative = inhibition",[15],5.27% [at 5.62 µM]
same,activation,[16],7.09% [at 7.02 µM]
same,"activity, negative = inhibition",[10],0.0869% [at 5.58 µM]
same,activation,[11],-0.0505% [at 6.97 µM]
same,activation,[17],-0.269% [at 8.39 µM]
same,"activity change, negative = inhibition",[18],-0.372% [at 8.39 µM]
same,"activity change, negative = inhibition",[19],6.54% [at 8.39 µM]
same,activation,[20],-2.24% [at 8.39 µM]
same,"activity change, negative = inhibition",[13],-2.62% [at 8.38 µM]
CNCc1ccccc1,Potency,[1],inactive
same,Potency,[2],inactive
same,Potency,[3],inactive
same,outcome,[4],inactive
same,outcome,[5],inactive
same,Potency,[6],inactive
same,Potency,[7],inactive
same,Potency,[8],inactive
same,Potency,[14],inactive
same,Potency,[15],inactive
same,Potency,[16],inactive
same,Potency,[10],inactive
same,Potency,[11],inactive
same,Potency,[18],inactive
same,Potency,[19],inactive
same,Potency,[12],inactive
same,Potency,[20],inactive
same,Potency,[13],inactive
